RGS16-Gao: modulators of RGS16 binding to Galphao, primary screen, biochemical, human proteins, multiplexed bead flow cytometry; actives 0.38% (n = 220,000); AID 1441, 2008; bead-based flow cytometry RGS16-Galphao binding, fluorescence; actives lie on both sides; binding response (% of control), % at 10 µM;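 also: Galphao activated by GDP with aluminum fluoride before binding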
RGS7-Gao reg: RGS7-Galphao binding modulators, primary screen, biochemical, multiplexed bead flow cytometry | Guanine nucleotide-binding protein G(o) subunit alpha (Homo sapiens), P09471 | binding response (% of control), % at 10 µM | AID 1439, 2008 | actives lie on both sides | actives 0.35% (n = 220,000); in the data active = binding response below about 49% or above about 150%; inconclusive = no clear call, values can overlap the other calls; inactive = in between;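 also: fluorescent Galphao held in activated GDP-AlF4 state binding bead-coupled RGS7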
Target sequence (P09471 whole entry, looked up): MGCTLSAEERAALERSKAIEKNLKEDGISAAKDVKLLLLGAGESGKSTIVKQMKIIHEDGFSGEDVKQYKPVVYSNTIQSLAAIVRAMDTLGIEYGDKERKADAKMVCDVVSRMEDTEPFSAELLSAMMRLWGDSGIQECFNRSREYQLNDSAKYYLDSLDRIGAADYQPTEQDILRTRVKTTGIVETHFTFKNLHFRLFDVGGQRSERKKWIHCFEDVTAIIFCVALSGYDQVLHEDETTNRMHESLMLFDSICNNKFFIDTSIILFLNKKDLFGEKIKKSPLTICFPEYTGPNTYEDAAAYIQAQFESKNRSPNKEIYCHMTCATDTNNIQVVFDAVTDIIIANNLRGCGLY
RGS8-Gao: RGS8-Galphao binding modulators, primary screen, biochemical, multiplexed bead flow cytometry; actives lie on both sides; response (percent of control binding), % at 10 µM; actives 0.34% (n = 220,000); AID 1423, 2008; in the data active = response below about 60% or above about 140%; inactive = in between;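 also: Galphao activated as the GDP aluminium fluoride complex binding bead-coupled RGS8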
RGS4-Gao reg: modulators of RGS4 binding to Galphao, primary screen, biochemical, multiplexed bead flow cytometry; Guanine nucleotide-binding protein G(o) subunit alpha (Homo sapiens), P09471; actives 0.33% (n = 220,000); actives lie on both sides; binding response (% of control), % at 10 µM; in the data active = binding response below about 49% or above about 150%; inactive = in between;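 also: fluorescent Galphao activated with aluminum fluoride binding bead-coupled RGS4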
RGS-Gao: modulators of RGS–Galpha-o binding, primary screen, biochemical, multiplexed beads, flow cytometry, RGS4/7/8/16/19; shares compounds with RGS16-Gao; multiplexed bead flow cytometry; RGS4–Galpha-o binding response, % at 10 µM; actives 99% (n = 1,600); AID 1504, 2009;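 also: fluorescently labeled Galpha-o bound to GDP with aluminium fluoride binding biotinylated RGS beads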
Avidin counter: disruption of biotin probe capture by avidin, counter-screen for RGS protein interaction modulators, biochemical, flow cytometry, bead-based. streptavidin beads, fluorescein-biotin binding. inhibition, % at 10 µM. shares compounds with RGS16-Gao. 1,700 tested, under 10 active. AID 1783, 2009;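 active = inhibition above 50%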;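 also: median green fluorescence of gated singlet beads compared with DMSO control wells; 0% = DMSO wells and 100% = complete loss of bead fluorescence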
RGS8-Gao confirm: RGS8-Galphao binding modulators, confirmation, biochemical, multiplexed bead flow cytometry, single concentration; shares compounds with RGS16-Gao; actives 3% (n = 1,700); binding response (% of control), % at 10 µM; bead-based flow cytometry RGS8-Galphao binding, fluorescence; actives lie on both sides; in the data active = binding response below about 72% or above about 130%; inactive = in between;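 also: Galphao activated as GDP AlF4 complex before binding bead RGS8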
RGS7-Gao single: RGS7-Galphao binding modulators, confirmation, biochemical, multiplexed bead flow cytometry, single concentration | shares compounds with RGS16-Gao | bead-based flow cytometry RGS7-Galphao binding; actives lie on both sides | response (percent of control binding), % at 10 µM | actives 7.8% (n = 1,700) | AID 1837, 2009; in the data active = response below about 75% or above about 130%; inactive = in between;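 also: fluorescent Galphao activated with GDP and aluminum fluoride binding bead-coupled RGS7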
RGS16-Gao single: modulators of RGS16-Galphao protein binding, confirmation, biochemical, single concentration, multiplexed bead flow cytometry; actives 4% (n = 1,700); shares compounds with RGS16-Gao; bead-based flow cytometry; actives lie on both sides; response (% of control binding), % at 10 µM; in the data active = response below about 74% or above about 130%; inactive = in between;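 also: Galphao activated as the GDP aluminium fluoride complex binding bead-coupled RGS16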
RGS4-Gao confirm: modulators of RGS4-Galphao protein binding, confirmation, biochemical, single concentration, multiplexed bead flow cytometry. shares compounds with RGS16-Gao. actives lie on both sides. binding response (% of control), % at 10 µM. actives 4% (n = 1,700); in the data active = binding response below about 74% or above about 130%; inactive = in between
RGS19-Gao single: regulators of RGS19-Galphao binding, confirmation, biochemical, single point, multiplexed bead flow cytometry; bead-based flow cytometry RGS19-Galphao binding; actives lie on both sides; shares compounds with RGS16-Gao; response (percent of control binding), % at 10 µM; AID 1841, 2009; actives 5% (n = 1,700); in the data active = response below about 50% or above about 160%; inactive = in between;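 also: 100% = no compound control and 0% = blank background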
Target sequence (P09471 whole entry, looked up): as above
Target sequence (P49795 whole entry, looked up): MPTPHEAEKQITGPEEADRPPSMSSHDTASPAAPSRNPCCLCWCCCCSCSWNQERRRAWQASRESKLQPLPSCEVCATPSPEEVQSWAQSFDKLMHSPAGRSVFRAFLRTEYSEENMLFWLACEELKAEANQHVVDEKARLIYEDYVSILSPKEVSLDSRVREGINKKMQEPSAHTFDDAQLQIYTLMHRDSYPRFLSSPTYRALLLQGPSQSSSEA
Numbers without * were called inactive; i = inactive; ? = inconclusive; nt = no result given; + = active, no number; [ ] = dose if it differs, or a comment. An excerpt weighted towards active compounds, which were near 0.78% of everything screened. Unless noted, no rule for the calls is given here.

SMILES	RGS16-Gao	RGS7-Gao reg	RGS8-Gao	RGS4-Gao reg	RGS-Gao	Avidin counter	RGS8-Gao confirm	RGS7-Gao single	RGS16-Gao single	RGS4-Gao confirm	RGS19-Gao single
Cc1nc2ccc(NC(=O)N(C)c3ccccc3)cc2s1	105	102	102	101	nt	nt	nt	nt	nt	nt	nt
CCNC(=S)NNC(=O)c1cc(-c2ccc(OC)cc2)nc2ccccc12	105	104	103	104	nt	nt	nt	nt	nt	nt	nt
O=C1Cc2ccccc2Sc2ccc(O)cc21	81	98	92	100	nt	nt	nt	nt	nt	nt	nt
Cc1c(Cl)c(C(F)(F)F)nn1CC(=O)NCc1ccccc1	102	99	102	98	nt	nt	nt	nt	nt	nt	nt
COc1cccc(NC(=O)Nc2cc(C)ccc2OC)c1	22*	26*	34*	36*	nt	2	98	95	97	100	103
CCOCC(=O)N1CCN(c2ccc(F)cc2)CC1	104	107	101	107	nt	nt	nt	nt	nt	nt	nt
CCC(C)NC(=O)C1c2ccccc2C(=O)N1Cc1ccc(OC)cc1OC (stereo not drawn)	424	127	147*[activator]	138	138*	1	102	99	90	97	62
CCOc1ccc2[nH]c(=S)[nH]c2c1	103	105	101	101	nt	nt	nt	nt	nt	nt	nt
COc1ccc(NC(=O)CN2CCC3(O)CCCCC3C2c2cc(OC)ccc2OC)cc1 (stereo not drawn)	132	113	103	120	nt	nt	nt	nt	nt	nt	nt
O=C(CCc1nc2ccccc2c(=O)[nH]1)Nc1ccc(Cl)c(Cl)c1	9.1*	86	69	86	86*	2	102	102	101	98	107
Cc1ccc(-c2nc3cccnc3s2)cc1NS(C)(=O)=O	-19*	-31*	2.3*	-22*	nt	nt	nt	nt	nt	nt	nt
CCC12CN3CCN(CC(C3)/C1=N\NC(=O)c1ccc(F)cc1)C2	38	43*	55*	42*	nt	-1	99	99	98	98	97
COc1ccc(-n2c3c(cc(C(=O)NNc4ccccc4C)c2=O)C(=O)CC(C)(C)C3)cc1	86	92	93	84	nt	nt	nt	nt	nt	nt	nt
NS(=O)(=O)c1cc(C(=O)OCC(=O)NC2CC2)ccc1Cl	110	106	108	110	nt	nt	nt	nt	nt	nt	nt
O=C(Nc1ccccc1SCC1CSc2nc3ccccc3c(=O)n21)c1ccccc1Cl (stereo not drawn)	nt	nt	nt	nt	nt	2	100	75*	87	87	51
Cc1[nH]c2ccccc2c1SCC(=O)O	101	97	101	100	nt	nt	nt	nt	nt	nt	nt
CN(C)NC(=S)Nc1cccc(Cl)c1	105	?	106	108	nt	nt	nt	nt	nt	nt	nt
O=C(CN1N=C(c2ccc(Cl)cc2)CCC1=O)NCCN1CCc2ccccc2C1	-2.4*	4.0*	13*	14*	nt	-1	110	106	116	107	135
COc1cccc(CN(C)CC(=O)NNC(=O)c2ccc(Cl)cc2)c1	81	76	89	81	nt	nt	nt	nt	nt	nt	nt
O=C(C1CCN(S(=O)(=O)N2CCC3(CC2)OCCO3)CC1)N1CCC(Cc2ccccc2)CC1	526*[activator]	298*[activator]	117	387*[activator]	nt	nt	nt	nt	nt	nt	nt
O=C(c1ccc(Cn2cc(Br)cn2)o1)N1N=C(C(F)F)CC1(O)C(F)F (stereo not drawn)	145	145	111	150*[activator]	nt	nt	nt	nt	nt	nt	nt
O=C(NC1=NCCS1)c1sc2cc(Cl)cc(Cl)c2c1Cl	110	105	101	103	nt	nt	nt	nt	nt	nt	nt
CC(C)C(=O)NC(=S)N(Cc1ccccc1)Cc1ccccc1	184*[activator]	106	123	106	106*	-1	101	62*	88	70*	171*[activator]
Cc1cc(C)c(NC(=O)c2cnn(C)c2)c(C)c1	-386	2.0*	4.6*	-6.8*	nt	0	111	118	112	114	101
CC(C)c1ccc2oc3nc(N)c(C(=O)O)cc3c(=O)c2c1	97	98	96	97	nt	nt	nt	nt	nt	nt	nt
CN(C)c1ccc(/C=C2/NC(=O)NC2=O)cc1	i	354*[activator]	145*[activator]	549*[activator]	nt	1	102	103	105	102	104
Cc1cc(C)c2c(CC(=O)NC(C)C)coc2c1	160	143	151*[activator]	141	141*	0	102	97	102	99	85
O=c1ccc2cc(O)c(O)cc2o1	38	58	59*	57	57*	2	94	91	91	89	86

Screening data from PubChem.
